The campaign covered roughly 310,000 compounds. About 14,000 (4.5%) showed an effect of 50% or more. The effect is printed as a negative number. The list comes from a sample in which strong results are over-represented; it also holds similar structures and randomly drawn compounds.
target: human ether-à-go-go-related gene (hERG) potassium channel (human, UniProt Q12809); assay: primary screen, population patch clamp on CHO cells stably expressing hERG; higher = less effect of the substance
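Also: peak tail current of the secondary pulse compared with the same well before compound.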

Chain of human ether-à-go-go-related gene (hERG) potassium channel (Q12809 whole entry, looked up): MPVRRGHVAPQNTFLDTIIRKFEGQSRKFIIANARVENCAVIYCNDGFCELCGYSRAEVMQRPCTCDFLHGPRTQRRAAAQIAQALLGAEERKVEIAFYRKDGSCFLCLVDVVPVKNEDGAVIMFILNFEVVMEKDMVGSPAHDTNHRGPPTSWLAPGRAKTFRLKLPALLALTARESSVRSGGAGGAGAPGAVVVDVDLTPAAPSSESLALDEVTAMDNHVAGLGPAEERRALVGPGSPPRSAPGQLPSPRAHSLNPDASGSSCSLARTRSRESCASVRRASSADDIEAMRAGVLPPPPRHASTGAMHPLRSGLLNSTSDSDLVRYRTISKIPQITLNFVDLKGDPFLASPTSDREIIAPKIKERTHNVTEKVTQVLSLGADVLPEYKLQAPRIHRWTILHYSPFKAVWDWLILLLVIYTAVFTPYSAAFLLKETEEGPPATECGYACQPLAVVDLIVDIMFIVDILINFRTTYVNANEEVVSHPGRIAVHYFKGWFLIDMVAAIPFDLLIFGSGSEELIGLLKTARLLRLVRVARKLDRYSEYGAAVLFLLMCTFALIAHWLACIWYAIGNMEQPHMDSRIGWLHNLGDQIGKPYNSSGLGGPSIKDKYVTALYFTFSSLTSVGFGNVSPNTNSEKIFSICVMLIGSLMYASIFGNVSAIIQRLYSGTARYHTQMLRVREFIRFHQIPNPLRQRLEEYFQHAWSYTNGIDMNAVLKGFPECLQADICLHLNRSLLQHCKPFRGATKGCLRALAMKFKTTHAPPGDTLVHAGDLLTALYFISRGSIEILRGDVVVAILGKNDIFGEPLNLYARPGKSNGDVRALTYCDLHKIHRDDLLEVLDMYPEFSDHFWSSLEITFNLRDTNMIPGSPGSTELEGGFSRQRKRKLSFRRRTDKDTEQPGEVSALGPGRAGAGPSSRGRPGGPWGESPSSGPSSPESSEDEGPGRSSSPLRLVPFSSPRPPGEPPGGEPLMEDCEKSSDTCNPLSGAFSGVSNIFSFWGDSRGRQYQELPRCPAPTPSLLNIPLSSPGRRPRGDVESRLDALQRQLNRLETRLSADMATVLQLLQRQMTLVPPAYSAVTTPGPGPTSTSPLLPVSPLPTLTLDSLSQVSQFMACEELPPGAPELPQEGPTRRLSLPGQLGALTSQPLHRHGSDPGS

Compound	hERG current change (%, negative = inhibition) at 10uM
O=S(=O)(Nc1nc2ccccc2nc1Nc1ccc(N2CCOCC2)cc1)c1cc(Cl)ccc1Cl	-0.376%
CCCC[n+]1ccc(-c2nc3ccc([N+](=O)[O-])cc3[nH]2)cc1	-59.5%
O=C(NCc1cccc(F)c1)C1CCN(S(=O)(=O)Cc2ccccc2)CC1	7.89%
COc1ccc(C(=O)NC(C)CCc2ccccc2)cc1 (stereo not drawn)	-2.64%
Cn1c(-[n+]2c(-c3ccccc3)cc(-c3ccccc3)cc2-c2ccccc2)nc2cc([N+](=O)[O-])ccc21.[I-]	-12.2%
CCOc1cc(C(c2c(C)[nH][nH]c2=O)c2c(C)[nH][nH]c2=O)ccc1OC(=O)c1cccc([N+](=O)[O-])c1	-4.87%
Cc1c(CCOC(=O)c2cc([N+](=O)[O-])cc([N+](=O)[O-])c2)sc[n+]1CC(=O)c1ccccc1.[Cl-]	5.96%
O=C(CSc1ccc(-c2ccco2)nn1)Nc1ccccc1F	-43.4%
Cc1cccc(-n2cc(CN(C)Cc3nccn3C)c(-c3cccc(F)c3)n2)c1	-6.01%
CCN(CC)c1ccc(/C=N/NC(=O)c2ccc3nc[nH]c3c2)cc1	-22%
O=C(NC(Cc1c[nH]c2ccccc12)C(=O)O)/C(=C\c1ccc2c(c1)OCO2)NC(=O)c1ccccc1 (stereo not drawn)	-7.13%
Cc1oc2c(c(=O)c1C)C(=O)CC(c1ccccc1)C2 (stereo not drawn)	-23.7%
Cc1ccc2c(CN3CCN(CCO)CC3)cc(=O)oc2c1	-74.9%
CC1CCc2cc(F)cc3c(O)c(C(=O)NCC4CCCO4)c(=O)n1c23 (stereo not drawn)	-13.4%
Cc1cc(=O)[nH]c(SCC(=O)NCCC2=CCCCC2)n1	28.2%
NC(=O)C1CCN(C(=O)c2cc3n(n2)C(C(F)(F)F)CC(c2ccco2)N3)CC1 (stereo not drawn)	14.8%
COc1ccc(-c2nc(CN3CCCCC3c3nccn3C)c(C)o2)c(C)c1C (stereo not drawn)	-64.9%
O=C(c1cccc([N+](=O)[O-])c1)N1CCN(Cc2ccc3c(c2)OCO3)CC1	-44.3%
NC(=S)N1CCCc2ccccc21	-3.03%
O=C(Nc1nnc(SCc2ccc(Cl)cc2)s1)C1CCCO1 (stereo not drawn)	-21.9%
Cc1ccc2nc(-c3ccc(N4C(=NC(=O)CCC(=O)O)SC5CS(=O)(=O)CC54)cc3)sc2c1 (stereo not drawn)	-19.3%

Compound	hERG current change (%, negative = inhibition) at 10uM
COc1cc(C)c(CNc2ccc(OC)c(OC)c2)cc1C	7.7%
Fc1ccccc1N1CCN(C2CCCN(Cc3cccc(C(F)(F)F)c3)C2)CC1 (stereo not drawn)	-52.1%
O=C(NCc1cccnc1)c1cc(Sc2ccccc2Cl)nc2ccccc12	-5.45%
CCOC(=O)C1CCN(C(=O)c2cc3c(OC)c(OC)c(OC)cc3[nH]2)CC1	15.5%
CN(C(=O)COC(=O)/C=C/c1cn(-c2ccccc2)nc1-c1ccc2c(c1)OCCO2)C1CCS(=O)(=O)C1 (stereo not drawn)	-3.86%
CCOC(=O)c1sc(SCC(=O)Nc2ccc(N(C)C)cc2)nc1N	-13%
O=S(=O)(c1ccc(Br)cc1)N1CCN(c2ccc3nnc(-c4ccccc4)n3n2)CC1	-32%
COc1nc(NC(C)=O)nc(C)c1Br	-1.69%
O=C(CSc1nnc(Cc2ccccc2)o1)Nc1ccc2c(c1)OCO2	10.5%
O=[N+]([O-])c1cc2c(cc1Br)CCN2	11.2%
CCOC(=O)c1nc(NCc2cccnc2)c2ccccc2n1	-15.3%
O=C(OCc1nc2ccccc2[nH]1)C1CCCCC1	2.85%
O=C(CN1C(=O)C2C3C=CC(C3)C2C1=O)NC1CCCc2ccccc21 (stereo not drawn)	-2.95%
COc1ccc(CNC(C)C2COc3ccccc3O2)c(OC)c1.O=C(O)C(=O)O (stereo not drawn)	-63.2%
Cc1ccc(C(=O)N/C(=C/c2ccc(-c3cccc([N+](=O)[O-])c3)o2)C(=O)NC(C)C)cc1	-30.8%
CCc1ccc2nc(N(CCCN(C)C)C(=O)c3ccc4c(c3)OCCO4)sc2c1.Cl	-48.3%
O=C(NCC1CC1)c1onc(CSc2nc3ccccc3[nH]2)c1C(=O)NCC1CC1	-69.8%
COc1ccc(CN(CCCN2CCOCC2)C(=O)Nc2ccccc2)cc1OC	-10.9%
COc1cccc2cc(C(C)N(CCCN3CCOCC3)C(=O)Nc3ccccc3)oc12 (stereo not drawn)	-16.9%
CN(Cc1ccc(F)cc1)C(=O)c1ccc(NS(=O)(=O)c2ccc3[nH]c(=O)[nH]c3c2)cc1	12.1%
Nc1c2c(nc3ccccc13)N(C1CCCCC1)CC2	-65.6%

Reference: publication PMC4336329 (PLoS ONE, 2015)
